# Test results taken from PubChem BioAssay AID1159580 (chemical genetic matrix, 2015).
# Several values for one entry are separate records, joined by “and”; a condition that tells them apart may be missing. Identical values can stand only once. About 2,000 (36%) of roughly 5,500 compounds were called active. Another 18% or so got no clear call; they are omitted. Rule as the data show it: active = normalized growth mostly below about 0.91 (no sharp cut-off); inconclusive = no clear call, values can overlap the other calls; inactive = mostly above about 0.92. The list shows a part of the results. Some structures have more than one record in an assay (separate samples or runs), and their calls can disagree.
# Test: chemical genetic growth profiling, strain panel (AID 1159580);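 also: tested at 20 µM; growth read once vehicle control cultures reached saturation at 30 °C; 1 = growth at the plate median or of vehicle wells; lower values mean less growth of the strain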
# Settings: growth OD
smiles,measurement,setting,value
Cc1cc(O)c2c(c1)C(=O)c1cc(O)cc(O)c1C2=O,normalized growth,"S. cerevisiae deletion strains, locus YAL013W, strain DEP1, stronger effect = lower value",0.868 (active)
same,normalized growth,"S. cerevisiae deletion strains, locus YAL040C, strain CLN3, stronger effect = lower value",0.749 (active)
same,normalized growth,"S. cerevisiae deletion strains, locus YBR021W, strain FUR4, stronger effect = lower value",0.914 (inactive)
same,normalized growth,"S. cerevisiae deletion strains, locus YBR229C, strain ROT2, stronger effect = lower value",0.923 (inactive)
same,normalized growth,"S. cerevisiae deletion strains, locus YCL029C, strain bik1, stronger effect = lower value",0.734 (active)
same,normalized growth,"S. cerevisiae deletion strains, locus YCL061C, strain MRC1 (second series), stronger effect = lower value",0.986 (inactive)
same,normalized growth,"S. cerevisiae deletion strains, locus YDL035C, strain GPR1, stronger effect = lower value",0.699 (active)
same,normalized growth,"S. cerevisiae deletion strains, locus YDL074C, strain BRE1, stronger effect = lower value",0.56 (active)
same,normalized growth,"S. cerevisiae deletion strains, locus YDL101C, strain DUN1, stronger effect = lower value",0.732 (active)
same,normalized growth,"S. cerevisiae deletion strains, locus YDL134C, strain PPH21, stronger effect = lower value",0.783 (active)
same,normalized growth,"S. cerevisiae deletion strains, locus YDL185W, strain tfp1, stronger effect = lower value",0.795 (active)
same,normalized growth,"S. cerevisiae deletion strains, locus YDL192W, strain arf1, stronger effect = lower value",0.393 (active)
same,normalized growth,"S. cerevisiae deletion strains, locus YDR101C, strain arx1, stronger effect = lower value",0.584 (active)
same,normalized growth,"S. cerevisiae deletion strains, locus YDR162C, strain NBP2, stronger effect = lower value",0.483 (active)
same,normalized growth,"S. cerevisiae deletion strains, locus YDR318W, strain mcm21, stronger effect = lower value",0.712 (active)
same,normalized growth,"S. cerevisiae deletion strains, locus YDR363W, strain ESC2, stronger effect = lower value",1.02 (inactive)
same,normalized growth,"S. cerevisiae deletion strains, locus YDR388W, stronger effect = lower value",0.471 (active)
same,normalized growth,"S. cerevisiae deletion strains, locus YDR502C, strain sam2, stronger effect = lower value",0.56 (active)
same,normalized growth,"S. cerevisiae deletion strains, locus YEL061C, strain CIN8, stronger effect = lower value",0.745 (active)
same,normalized growth,"S. cerevisiae deletion strains, locus YER002W, strain NOP16, stronger effect = lower value",0.749 (active)
same,normalized growth,"S. cerevisiae deletion strains, locus YER110C, stronger effect = lower value",0.671 (active)
same,normalized growth,"S. cerevisiae deletion strains, locus YER155C, strain BEM2, stronger effect = lower value",0.716 (active)
same,normalized growth,"S. cerevisiae deletion strains, locus YER167W, strain BCK2, stronger effect = lower value",0.674 (active)
same,normalized growth,"S. cerevisiae deletion strains, locus YGL078C, strain dbp3, stronger effect = lower value",0.789 (active)
same,normalized growth,"S. cerevisiae deletion strains, locus YGL086W, strain mad1, stronger effect = lower value",0.645 (active)
same,normalized growth,"S. cerevisiae deletion strains, locus YGL248W, strain PDE1, stronger effect = lower value",0.853 (active)
same,normalized growth,"S. cerevisiae deletion strains, locus YGR078C, strain PAC10, stronger effect = lower value",0.723 (active)
same,normalized growth,"S. cerevisiae deletion strains, locus YGR135W, strain pre9, stronger effect = lower value",0.741 (active)
same,normalized growth,"S. cerevisiae deletion strains, locus YGR229C, strain SMI1, stronger effect = lower value",0.338 (active)
same,normalized growth,"S. cerevisiae deletion strains, locus YGR252W, strain gcn5, stronger effect = lower value",0.415 (active)
same,normalized growth,"S. cerevisiae deletion strains, locus YHR030C, strain SLT2, stronger effect = lower value",0.629 (active)
same,normalized growth,"S. cerevisiae deletion strains, locus YHR079C, strain IRE1 (second series), stronger effect = lower value",0.854 (active)
same,normalized growth,"S. cerevisiae deletion strains, locus YHR094C, strain hxt1, stronger effect = lower value",0.673 (active)
same,normalized growth,"S. cerevisiae deletion strains, locus YHR129C, strain ARP1, stronger effect = lower value",0.705 (active)
same,normalized growth,"S. cerevisiae deletion strains, locus YHR200W, strain rpn10, stronger effect = lower value",0.75 (active)
same,normalized growth,"S. cerevisiae deletion strains, locus YIL066C, strain RNR3, stronger effect = lower value",0.688 (active)
same,normalized growth,"S. cerevisiae deletion strains, locus YIL073C, strain SPO22, stronger effect = lower value",0.959 (inactive)
same,normalized growth,"S. cerevisiae deletion strains, locus YIL125W, strain kgd1, stronger effect = lower value",0.842 (active)
same,normalized growth,"S. cerevisiae deletion strains, locus YIR030C, strain dcg1, stronger effect = lower value",0.635 (active)
same,normalized growth,"S. cerevisiae deletion strains, locus YJL095W, strain BCK1, stronger effect = lower value",0.475 (active)
same,normalized growth,"S. cerevisiae deletion strains, locus YJL134W, strain LCB3, stronger effect = lower value",0.907 (active)
same,normalized growth,"S. cerevisiae deletion strains, locus YJL168C, strain set2, stronger effect = lower value",0.818 (active)
same,normalized growth,"S. cerevisiae deletion strains, locus YJL187C, strain SWE1 (second series), stronger effect = lower value",0.69 (active)
same,normalized growth,"S. cerevisiae deletion strains, locus YJR043C, strain POL32, stronger effect = lower value",0.708 (active)
same,normalized growth,"S. cerevisiae deletion strains, locus YJR075W, strain HOC1, stronger effect = lower value",0.998 (inactive) and 0.795 (active)
same,normalized growth,"S. cerevisiae deletion strains, locus YKL009W, strain mrt4, stronger effect = lower value",0.753 (active)
same,normalized growth,"S. cerevisiae deletion strains, locus YKL068W, stronger effect = lower value",0.857 (active)
same,normalized growth,"S. cerevisiae deletion strains, locus YKL085W, strain MDH1 (second series), stronger effect = lower value",0.795 (active)
same,normalized growth,"S. cerevisiae deletion strains, locus YKL085W, strain MDH1, stronger effect = lower value",0.795 (active)
same,normalized growth,"S. cerevisiae deletion strains, locus YKL190W, strain CNB1, stronger effect = lower value",0.823 (active)
same,normalized growth,"S. cerevisiae deletion strains, locus YKR001C, strain vps1, stronger effect = lower value",0.309 (active)
same,normalized growth,"S. cerevisiae deletion strains, locus YLR039C, strain RIC1, stronger effect = lower value",0.313 (active)
same,normalized growth,"S. cerevisiae deletion strains, locus YLR058C, strain SHM2, stronger effect = lower value",0.834 (active)
same,normalized growth,"S. cerevisiae deletion strains, locus YLR102C, strain apc9, stronger effect = lower value",0.837 (active)
same,normalized growth,"S. cerevisiae deletion strains, locus YLR262C, strain YPT6, stronger effect = lower value",0.383 (active)
same,normalized growth,"S. cerevisiae deletion strains, locus YLR268W, strain sec22, stronger effect = lower value",0.474 (active)
same,normalized growth,"S. cerevisiae deletion strains, locus YLR330W, strain CHS5, stronger effect = lower value",0.708 (active)
same,normalized growth,"S. cerevisiae deletion strains, locus YLR342W, strain FKS1 (second series), stronger effect = lower value",0.553 (active)
same,normalized growth,"S. cerevisiae deletion strains, locus YLR371W, strain rom2, stronger effect = lower value",0.612 (active)
same,normalized growth,"S. cerevisiae deletion strains, locus YLR418C, strain cdc73, stronger effect = lower value",0.324 (active)
same,normalized growth,"S. cerevisiae deletion strains, locus YML016C, strain PPZ1, stronger effect = lower value",0.916 (active)
same,normalized growth,"S. cerevisiae deletion strains, locus YML032C, strain rad52, stronger effect = lower value",0.6 (active)
same,normalized growth,"S. cerevisiae deletion strains, locus YML124C, strain tub3, stronger effect = lower value",0.724 (active)
same,normalized growth,"S. cerevisiae deletion strains, locus YMR078C, strain ctf18, stronger effect = lower value",0.776 (active)
same,normalized growth,"S. cerevisiae deletion strains, locus YMR223W, strain ubp8, stronger effect = lower value",0.643 (active)
same,normalized growth,"S. cerevisiae deletion strains, locus YMR263W, strain SAP30, stronger effect = lower value",0.968 (inactive) and 0.787 (active)
same,normalized growth,"S. cerevisiae deletion strains, locus YMR307W, strain GAS1, stronger effect = lower value",0.8 (active) and 0.335 (active)
same,normalized growth,"S. cerevisiae deletion strains, locus YNL067W, strain RPL9B, stronger effect = lower value",0.782 (active)
same,normalized growth,"S. cerevisiae deletion strains, locus YNL128W, strain TEP1, stronger effect = lower value",0.713 (active)
same,normalized growth,"S. cerevisiae deletion strains, locus YNL153C, strain GIM3, stronger effect = lower value",0.439 (active) and 0.847 (active)
same,normalized growth,"S. cerevisiae deletion strains, locus YNL175C, strain NOP13, stronger effect = lower value",0.732 (active)
same,normalized growth,"S. cerevisiae deletion strains, locus YNL197C, strain WHI3, stronger effect = lower value",0.727 (active)
same,normalized growth,"S. cerevisiae deletion strains, locus YNL224C, strain SQS1, stronger effect = lower value",0.861 (active)
same,normalized growth,"S. cerevisiae deletion strains, locus YNL233W, strain BNI4, stronger effect = lower value",0.63 (active)
same,normalized growth,"S. cerevisiae deletion strains, locus YNL250W, strain rad50, stronger effect = lower value",0.73 (active)
same,normalized growth,"S. cerevisiae deletion strains, locus YNL271C, strain bni1, stronger effect = lower value",0.782 (active)
same,normalized growth,"S. cerevisiae deletion strains, locus YNL298W, strain CLA4, stronger effect = lower value",0.716 (active)
same,normalized growth,"S. cerevisiae deletion strains, locus YNL307C, strain MCK1, stronger effect = lower value",0.59 (active)
same,normalized growth,"S. cerevisiae deletion strains, locus YNL322C, strain KRE1, stronger effect = lower value",0.832 (active)
same,normalized growth,"S. cerevisiae deletion strains, locus YNR052C, strain pop2, stronger effect = lower value",0.218 (active)
same,normalized growth,"S. cerevisiae deletion strains, locus YOL012C, strain htz1",0.486 (inactive)
same,normalized growth,"S. cerevisiae deletion strains, locus YOL147C, strain pex11, stronger effect = lower value",0.402 (active)
same,normalized growth,"S. cerevisiae deletion strains, locus YOR061W, strain CKA2, stronger effect = lower value",0.834 (active)
same,normalized growth,"S. cerevisiae deletion strains, locus YOR069W, strain VPS5, stronger effect = lower value",0.796 (active)
same,normalized growth,"S. cerevisiae deletion strains, locus YOR083W, strain WHI5 (second series), stronger effect = lower value",0.422 (active)
same,normalized growth,"S. cerevisiae deletion strains, locus YOR136W, strain idh2, stronger effect = lower value",0.661 (active)
same,normalized growth,"S. cerevisiae deletion strains, locus YOR144C, strain elg1, stronger effect = lower value",0.759 (active)
same,normalized growth,"S. cerevisiae deletion strains, locus YOR184W, strain ser1, stronger effect = lower value",0.299 (active)
same,normalized growth,"S. cerevisiae deletion strains, locus YOR316C, strain cot1, stronger effect = lower value",0.83 (active)
same,normalized growth,"S. cerevisiae deletion strains, locus YPL055C, strain LGE1, stronger effect = lower value",0.556 (active)
same,normalized growth,"S. cerevisiae deletion strains, locus YPL241C, strain CIN2, stronger effect = lower value",0.986 (inactive)
same,normalized growth,"S. cerevisiae deletion strains, locus YPR119W, strain clb2, stronger effect = lower value",0.808 (active)
same,normalized growth,"S. cerevisiae deletion strains, locus YPR141C, strain kar3, stronger effect = lower value",0.868 (active)
same,normalized growth,"S. cerevisiae deletion strains, locus YPR163C, strain tif3, stronger effect = lower value",0.403 (active)
same,normalized growth,"S. cerevisiae deletion strains, locus YPR167C, strain met16, stronger effect = lower value",0.708 (active)
same,normalized growth,"S. cerevisiae deletion strains, strain wtn01, stronger effect = lower value",0.608 (active)
same,normalized growth,"S. cerevisiae strains, strain wild type, stronger effect = lower value",0.715 (active)
